Laboratory results as given in PubChem BioAssay AID1903 (Southern Research Specialized Biocontainment Screening …, 2009).
Out of some 310,000 compounds screened, about 1,200 (0.39%) were called active. The rule behind the calls is not given here. These entries were drawn from the full list. Measured potencies and affinities stand elsewhere.

molecular target: Large T antigen (Simian virus 40) (UniProt P03070); test: SV40 large T antigen inhibitors, biochemical (AID 1903); conditions: SV40 large T antigen ATPase/helicase inhibition assay; at 20 µM; hits give high values
Sequence (P03070 whole entry, looked up): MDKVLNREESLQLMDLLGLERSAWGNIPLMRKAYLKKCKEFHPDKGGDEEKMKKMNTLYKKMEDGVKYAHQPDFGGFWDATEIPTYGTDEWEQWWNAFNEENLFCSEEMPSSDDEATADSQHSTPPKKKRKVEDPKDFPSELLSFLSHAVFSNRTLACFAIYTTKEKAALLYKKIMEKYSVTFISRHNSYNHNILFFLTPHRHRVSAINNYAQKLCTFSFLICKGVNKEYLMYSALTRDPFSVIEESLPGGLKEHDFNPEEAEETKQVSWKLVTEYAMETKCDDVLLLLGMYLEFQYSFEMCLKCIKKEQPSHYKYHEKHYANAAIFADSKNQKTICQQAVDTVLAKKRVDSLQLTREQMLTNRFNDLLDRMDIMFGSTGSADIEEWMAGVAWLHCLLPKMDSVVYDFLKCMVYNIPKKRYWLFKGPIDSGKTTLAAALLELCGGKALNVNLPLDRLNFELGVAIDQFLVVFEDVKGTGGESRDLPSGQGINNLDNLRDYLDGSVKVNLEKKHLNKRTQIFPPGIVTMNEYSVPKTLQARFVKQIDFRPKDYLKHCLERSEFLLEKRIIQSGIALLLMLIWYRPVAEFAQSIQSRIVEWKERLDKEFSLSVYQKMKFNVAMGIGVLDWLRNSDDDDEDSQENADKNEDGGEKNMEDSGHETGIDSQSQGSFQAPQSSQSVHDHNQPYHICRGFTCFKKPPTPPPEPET

inhibition, inactive:
Nc1nnnn1CC(=O)N/N=C/C=C/c1ccccc1 13.8%
CC(C)N=C(Nc1ccccc1)c1cccnc1 -1.87%
Cc1snc(SCc2ccc(F)cc2)c1C#N 10.8%
COc1ccc(NC(=O)c2ccc(-n3cnnn3)cc2)c([N+](=O)[O-])c1 -1.81%
O=C1CSC(=S)N1c1cccc(Br)c1 9.66%
O=c1c2c([N+](=O)[O-])cc([N+](=O)[O-])cc2nc2ccccn12 9.53%
O=C1c2c([N+](=O)[O-])cc([N+](=O)[O-])cc2S(=O)N1Cc1ccccc1 (centres undefined) 11.3%
CC1CCCC(C)N1C(=O)COC(=O)c1ccc2c(c1)OCO2 (centres undefined) -2.3%
Cc1ccc(S(=O)(=O)N2CCN(C(=O)COC(=O)CCOc3cc(C)ccc3C)CC2)cc1 7.19%
COc1ccccc1OCC(=O)N1CCNC1=O 12%
O=C1NC(=S)N/C1=C/c1ccc2c(c1)OCO2 11.6%
O=Cc1ccc2c(c1)CCN2Cc1ccccc1 3.42%
O=C(O)c1cccc(S(=O)(=O)Nc2ccc3[nH]c(=O)[nH]c3c2)c1 -8.06%
O=C(O)c1cccc(S(=O)(=O)Nc2ccc3c(c2)OCO3)c1 15.8%
CC(=O)c1c(C)oc2ccc(NS(=O)(=O)c3ccc(O)c(C(=O)O)c3)cc12 20.5%
O=C(O)c1cc(NS(=O)(=O)c2ccc3ccccc3c2)ccc1O 25.9%
C=CCN(c1ccccc1)S(=O)(=O)c1cccc(C(=O)NNC(=O)c2ccccc2O)c1 7.21%
CC(C)c1nc(SCC(=O)Nc2ccc3c(c2)OCCO3)c2c(=O)n(C)c(=O)n(C)c2n1 3.08%
Cc1c(NC(=O)/C(C#N)=C/c2ccc(-c3cc(Cl)ccc3Cl)o2)c(=O)n(-c2ccccc2)n1C 0.645%
C/C(=N\Nc1nc(N)cc(Cl)n1)c1ccc(F)cc1 1.42%
CSc1cccc(CNC(=O)C2CCC(=O)N(CCc3ccccn3)C2)c1 (centres undefined) 25.2%
Cc1ccc(-c2ccc(=O)n(CC(=O)NCCN3C(C)CCCC3C)n2)cc1 (centres undefined) 0.56%
COc1ccccc1N(CC(=O)NCc1ccccc1C)S(=O)(=O)c1ccc(C)cc1 2.07%
Cc1ccc2c(c1)/C(=C/c1ccco1)C(=O)N2 -3.2%
O=C1Nc2ccccc2Nc2ncccc21 -0.98%
COc1cc(C(=O)O)c2c(c1C)OC(=O)c1c(C)cc(O)c(C=O)c1O2 5.23%
COc1cc(C)c2c(c1C=O)Oc1c(c(C)c(O)c3c1C(O)OC3=O)OC2=O (centres undefined) 20%
Cc1ccccc1NC(=O)NC1(C(=O)N2CCN(C)CC2)CCCCC1 8.19%
COc1cc(OC)cc(C(=O)N/N=C/c2ccc(OC)c(COc3ccc(F)cc3)c2)c1 -6.49%
Cc1ccc(-c2nnc(Nc3cccc(O)c3)c3ccccc23)cc1S(=O)(=O)NCCO 34.4%
CC(=O)Nc1ccc(Nc2nnc(-c3ccc(C)c(S(=O)(=O)NCCO)c3)c3ccccc23)cc1 10.9%
Cc1cnc(NCCc2ccccc2)s1 7.89%
O=C(CSc1nncc2ccccc12)Nc1cccc(C(=O)O)c1 27.1%
CN(CC(=O)Nc1ccc(F)cc1)C(=O)COc1ccc([N+](=O)[O-])cc1Cl 0.38%
C[C@@H]1O[C@@H](O[C@H]2[C@H](Oc3cc(O)c4c(c3)O[C@H](c3ccc(O)cc3)CC4=O)O[C@H](CO)[C@@H](O)[C@@H]2O)[C@H](O)[C@H](O)[C@H]1O 25.7%
C[C@@H]1O[C@@H](O[C@H]2[C@H](Oc3cc(O)c4c(c3)OC(c3ccc(O)cc3)CC4=O)O[C@H](CO)[C@@H](O)[C@@H]2O)[C@H](O)[C@H](O)[C@H]1O (some centres undefined) 34%
CC(C)Oc1ccc(CN2CCCC(CO)(Cc3ccc(F)cc3)C2)cc1 (centres undefined) 6.25%
Cc1nn(-c2ccccc2)c2sc(C(=O)NCCN3CCOCC3)cc12 16.1%
O=C1NN(c2cccc(Br)c2)C(=O)/C1=C\c1ccccc1 26.7%
O=C1NN(c2cccc(Br)c2)C(=O)/C1=C\c1ccc(N2CCOCC2)cc1 8.36%
O=C(NCc1ccccc1)C1CC(=O)N(c2ccc(OCC(=O)N3CCCC3)cc2)C1 (centres undefined) 5.81%
COc1ccccc1N(CC(=O)NCc1ccco1)S(C)(=O)=O 15.8%
CN(C)c1cc(Nc2ccc(O)cc2)c([N+](=O)[O-])c2nonc12 14.7%
O=[N+]([O-])c1c(Nc2ccccn2)cc(Cl)c2nonc12 27.4%
O=C(O)c1ccccc1Nc1cc(Cl)c2nonc2c1[N+](=O)[O-] 33.3%
CN(C)c1cc(Nc2cccc(O)c2)c([N+](=O)[O-])c2nonc12 16.9%
O=[N+]([O-])c1c(Nc2ccccc2O)cc(Cl)c2nonc12 29.4%
O=C(O)c1cccc(Nc2cc(Cl)c3nonc3c2[N+](=O)[O-])c1 20.1%
Cc1c(Nc2cc(Cl)c3nonc3c2[N+](=O)[O-])c(=O)n(-c2ccccc2)n1C 26.5%
O=C(O)c1cccc(Nc2ccc3nonc3c2[N+](=O)[O-])c1 10.9%
O=C(O)c1cnc(-c2ccccc2)nc1Sc1ccc(Cl)cc1 12.4%
CCOc1ccc(C(c2nnnn2C(C)(C)C)N2CCN(C(=O)c3ccco3)CC2)cc1 (centres undefined) 4.34%
CC(NS(=O)(=O)c1ccc(F)cc1)C(c1cccs1)N1CCOCC1 (centres undefined) -5.54%
COC(=O)c1ccccc1NC(=O)CCCCCn1nnc2ccccc2c1=O 26.9%
COc1cccc(CN(C)CC(=O)NCc2ccc(F)cc2)c1OC -3.04%
CC(=O)Oc1ccc(-c2cccc(C(=O)Oc3ccccc3)c2)cc1 -7.54%
CCN(CC)S(=O)(=O)c1ccc(NC(=O)COC(=O)CCc2cc(OC)c(OC)c(OC)c2)cc1 0.42%
O=[N+]([O-])c1ccccc1NCCOc1ccccc1 5.2%
COC(=O)c1ccccc1NC(=O)C/C(C)=N/NC(=O)CC#N 6.52%
CC(C)C[C@H](NC(=O)Nc1cccc(Cl)c1)C(=O)O 10.3%
O=C(CN1CCOCC1)Nc1ccccc1Cl 8.91%
O=C(N/N=C/c1ccc(-c2cccc([N+](=O)[O-])c2)o1)c1ccccc1O 2.92%
NC(N)=N/N=C/c1cc([N+](=O)[O-])ccc1O 9.25%
NC(=O)N/N=C/c1ccc(-c2ccc([N+](=O)[O-])cc2)o1 12.1%
O=C(N/N=C/c1ccc(O)cc1O)C1CC1 33.4%
CCCCn1c(N)c(N(CC(C)C)C(=O)C2CCN(S(=O)(=O)c3ccc(Cl)cc3)CC2)c(=O)[nH]c1=O 11.5%
O=C(NCC1CCCCC1)c1cccnc1 11.1%
CCCC(=O)Nc1cc2c3c(c1)CC(=O)N3CCC2 8.54%
O=C(NCCO)C(=O)Nc1cc2c3c(c1)CC(=O)N3CCC2 7.7%
Cc1ccc(Nc2ccc(N)cc2S(=O)(=O)O)cc1 21.6%
Cc1cc(C)cc(Nc2ccc(C(=O)O)cc2N)c1 23.9%
Cc1ccc(Nc2ccc(C(=O)O)cc2N)cc1 -4.88%
Nc1ccc(Nc2ccccc2)c(Cl)c1 19.8%
CC(=O)c1c(NCCc2ccccc2)cc(C)oc1=O -0.81%
CCC(OC(=O)c1cccs1)C(=O)NCc1ccco1 (centres undefined) 8.42%
Cc1c(Cl)cccc1NC(=O)NC1CCCCC1 2.26%
CCc1cccc2c(C(=O)CSc3nncn3-c3ccccc3OC)c[nH]c12 2.74%
COc1cccc(-n2cc(C(=O)NCCCOC(C)C)c3ccccc3c2=O)c1 11.2%
O=C(/C=C/c1ccc(O)c(O)c1)OC(Cc1ccc(O)c(O)c1)C(=O)O (centres undefined) 4.28%
O=C(/C=C/c1ccc(O)c(O)c1)OCCc1ccccc1 37.9%
CN(CCCNS(=O)(=O)c1cccc2cccnc12)Cc1ccccc1 -0.29%
O=C(Cn1c(=O)n(Cc2ccco2)c(=O)c2c3c(sc21)CCCCC3)c1ccccc1 49.4%
O=C(Cn1c(=O)n(Cc2ccco2)c(=O)c2c3c(sc21)CCCCC3)Nc1ccccc1 51.6%
CN1C(=O)C(CC(=O)NC2CCCCC2)N(C)C1=O (centres undefined) -7.63%
Cc1cccc(N=Cc2c(O)cc(C)oc2=O)c1 7.74%
CCOc1ccc(N=Cc2c(O)cc(C)oc2=O)cc1 18.6%
NC(=O)CN1CCN(S(=O)(=O)c2ccc(Cl)cc2)CC1 4.21%
COc1ccc(C2CC(=O)C=C(O)C2)cc1 (centres undefined) 6.5%
COc1ccc(C(C2C(=O)CC(C)(C)CC2=O)C2C(=O)CC(C)(C)CC2=O)cc1 25.9%
CC(=O)N(Cc1cccc(Br)c1)c1ccc(N2CCOCC2)c(Cl)c1 9.14%
Cn1c(COc2ccc3ccccc3c2)nnc1SCC(N)=O -1.72%
NC(=O)c1cc2ccc(O)cc2oc1=Nc1ccccc1 36.3%
Cc1cccc(N=c2oc3cc(O)ccc3cc2C(N)=O)c1 22.6%
CN(C)/C=N/c1c(C#N)cnn1-c1ccccc1 9.99%
